# Test results from article PMC7862700, “An all-to-all approach to the identification of sequence-specific readers for epigenetic DNA modifications on cytosine”.
# Tests used:
# Assay in all cases: DAPPL (digital affinity profiling via proximity ligation, sequencing); 10 mM Tris-HCl pH 7.5, 50 mM NaCl, 1 mM DTT, 4% glycerol, room temperature, 30 min; GST-TFs on glutathione beads, 16-mer random dsDNA library, 0.1% formaldehyde crosslink after washing; high values mean tight binding
# Details in all cases: protein: recombinant; tags: N-terminal GST; dsDNA, one strand shown
# ERF = biological target: T1, ERF (Homo sapiens, UniProt P50548 1-548)
# T1 sequence: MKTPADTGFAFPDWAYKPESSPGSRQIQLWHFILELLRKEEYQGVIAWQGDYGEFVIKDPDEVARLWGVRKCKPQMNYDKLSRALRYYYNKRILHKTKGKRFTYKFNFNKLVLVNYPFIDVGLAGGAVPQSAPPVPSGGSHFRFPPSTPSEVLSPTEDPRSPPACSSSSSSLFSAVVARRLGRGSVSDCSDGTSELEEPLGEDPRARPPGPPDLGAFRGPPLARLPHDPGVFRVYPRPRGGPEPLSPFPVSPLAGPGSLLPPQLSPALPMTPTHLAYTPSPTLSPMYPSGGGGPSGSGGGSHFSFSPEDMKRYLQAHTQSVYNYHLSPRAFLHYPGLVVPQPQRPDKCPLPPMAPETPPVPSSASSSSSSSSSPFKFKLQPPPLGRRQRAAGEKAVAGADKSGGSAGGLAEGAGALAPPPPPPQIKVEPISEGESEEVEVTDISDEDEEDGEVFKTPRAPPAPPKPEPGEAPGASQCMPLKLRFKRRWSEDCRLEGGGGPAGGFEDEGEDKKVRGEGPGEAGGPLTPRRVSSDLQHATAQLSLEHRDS
# Procedure, shortened: (§1)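 After expression in yeast as GST fusions, human transcription factors were bound to glutathione beads, DNA-barcoded and mixed with a tag-only sample. The pools were incubated with 200 nmole of a 16-mer random double-stranded DNA library in Tris/NaCl/DTT/glycerol buffer (30 min, room temperature), washed and crosslinked with 0.1% formaldehyde. Proximity ligation with BsaI/T4 ligase ran for 1 h at 37 °C, before PCR amplification and sequencing on an Illumina NextSeq500. Binding signal is a hexamer's read frequency for a factor divided by its frequency for the tag-only sample.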
# ETV3L = biological target: T2, ETV3L (Homo sapiens, UniProt Q6ZN32 1-361)
# T2 sequence: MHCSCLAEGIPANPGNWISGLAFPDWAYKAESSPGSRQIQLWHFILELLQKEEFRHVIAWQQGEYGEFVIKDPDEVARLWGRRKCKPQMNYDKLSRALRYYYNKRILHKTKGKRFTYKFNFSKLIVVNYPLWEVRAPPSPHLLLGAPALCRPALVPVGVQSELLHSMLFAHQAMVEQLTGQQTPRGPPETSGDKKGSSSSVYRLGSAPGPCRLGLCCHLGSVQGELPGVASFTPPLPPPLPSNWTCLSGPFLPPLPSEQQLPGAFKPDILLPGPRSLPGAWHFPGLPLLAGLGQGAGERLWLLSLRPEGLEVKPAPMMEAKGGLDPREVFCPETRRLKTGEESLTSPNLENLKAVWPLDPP
# Procedure, shortened: as §1
# ETS2 = biological target: T3, ETS2 (Homo sapiens, UniProt P15036 1-469)
# T3 sequence: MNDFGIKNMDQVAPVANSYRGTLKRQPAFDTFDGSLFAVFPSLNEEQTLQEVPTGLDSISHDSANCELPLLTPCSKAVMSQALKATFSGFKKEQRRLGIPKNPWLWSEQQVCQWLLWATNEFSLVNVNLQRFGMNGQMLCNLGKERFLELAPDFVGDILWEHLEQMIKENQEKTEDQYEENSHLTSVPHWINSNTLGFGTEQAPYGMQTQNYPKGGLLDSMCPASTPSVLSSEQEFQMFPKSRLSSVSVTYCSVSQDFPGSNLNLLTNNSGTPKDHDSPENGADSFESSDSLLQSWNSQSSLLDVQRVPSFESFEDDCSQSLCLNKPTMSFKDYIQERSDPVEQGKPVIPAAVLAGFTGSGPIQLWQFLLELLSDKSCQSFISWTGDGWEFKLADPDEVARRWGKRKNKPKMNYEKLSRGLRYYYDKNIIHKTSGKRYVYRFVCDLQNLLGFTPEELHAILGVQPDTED
# Procedure, shortened: as §1
# SPDEF = biological target: T4, SPDEF (Homo sapiens, UniProt O95238 1-335)
# T4 sequence: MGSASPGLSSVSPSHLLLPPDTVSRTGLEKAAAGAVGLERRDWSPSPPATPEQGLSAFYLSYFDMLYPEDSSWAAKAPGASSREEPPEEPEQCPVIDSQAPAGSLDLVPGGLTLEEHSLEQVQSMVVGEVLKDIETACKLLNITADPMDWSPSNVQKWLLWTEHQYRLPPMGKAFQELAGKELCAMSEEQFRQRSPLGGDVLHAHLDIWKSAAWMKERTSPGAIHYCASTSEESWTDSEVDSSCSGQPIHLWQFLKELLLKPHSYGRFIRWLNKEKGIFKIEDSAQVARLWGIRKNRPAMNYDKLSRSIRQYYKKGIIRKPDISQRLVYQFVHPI
# Procedure, shortened: as §1
# ETV7 = biological target: T5, ETV7 (Homo sapiens, UniProt Q9Y603 1-341)
# T5 sequence: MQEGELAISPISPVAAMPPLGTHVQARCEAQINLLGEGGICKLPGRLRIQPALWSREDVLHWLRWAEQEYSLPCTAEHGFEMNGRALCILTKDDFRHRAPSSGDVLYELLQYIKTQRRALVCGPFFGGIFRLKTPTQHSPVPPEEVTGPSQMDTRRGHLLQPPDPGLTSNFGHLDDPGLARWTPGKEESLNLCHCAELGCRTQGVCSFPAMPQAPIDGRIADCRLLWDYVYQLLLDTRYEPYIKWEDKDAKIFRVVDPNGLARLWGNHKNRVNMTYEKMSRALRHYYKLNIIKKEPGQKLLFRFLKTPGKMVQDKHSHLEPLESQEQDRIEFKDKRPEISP
# Procedure, shortened: as §1
# ELF5 = biological target: T6, ELF5 (Homo sapiens, UniProt Q9UKW6-2 1-255)
# T6 sequence: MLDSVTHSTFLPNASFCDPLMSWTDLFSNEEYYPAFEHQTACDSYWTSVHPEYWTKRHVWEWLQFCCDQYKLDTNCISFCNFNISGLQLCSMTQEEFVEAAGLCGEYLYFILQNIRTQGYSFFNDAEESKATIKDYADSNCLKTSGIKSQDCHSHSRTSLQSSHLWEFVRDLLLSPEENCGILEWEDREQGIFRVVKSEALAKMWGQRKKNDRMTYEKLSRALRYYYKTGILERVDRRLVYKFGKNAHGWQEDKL
# Procedure, shortened: as §1
# ETV3 = biological target: T7, ETV3 (Homo sapiens, UniProt P41162-2 1-143)
# T7 sequence: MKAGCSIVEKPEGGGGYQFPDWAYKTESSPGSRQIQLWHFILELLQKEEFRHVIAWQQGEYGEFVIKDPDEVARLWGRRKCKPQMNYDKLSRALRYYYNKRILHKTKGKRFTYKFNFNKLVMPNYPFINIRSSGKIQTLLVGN
# Procedure, shortened: as §1
# ETV6 = ETV6 (Homo sapiens, UniProt P41212 1-452)
# Sequence of ETV6 (P41212 whole entry): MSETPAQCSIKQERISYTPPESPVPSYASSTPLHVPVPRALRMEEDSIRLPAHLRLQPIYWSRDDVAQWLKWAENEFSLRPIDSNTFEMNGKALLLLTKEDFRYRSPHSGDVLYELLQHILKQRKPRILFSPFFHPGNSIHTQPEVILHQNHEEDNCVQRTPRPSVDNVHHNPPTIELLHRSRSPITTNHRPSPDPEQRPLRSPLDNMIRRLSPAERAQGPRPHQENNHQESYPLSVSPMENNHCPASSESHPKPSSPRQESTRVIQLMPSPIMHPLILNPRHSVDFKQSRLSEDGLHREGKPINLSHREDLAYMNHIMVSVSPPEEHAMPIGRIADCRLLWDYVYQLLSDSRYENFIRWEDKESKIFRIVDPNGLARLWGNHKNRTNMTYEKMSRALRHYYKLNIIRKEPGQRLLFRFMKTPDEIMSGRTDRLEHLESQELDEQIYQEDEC
# Procedure, shortened: as §1
Sequence,binding signal (ERF),binding signal (ETV3L),binding signal (ETS2),binding signal (SPDEF),binding signal (ETV7),binding signal (ELF5),binding signal (ETV3),binding signal (ETV6)
TCCACA,"1.31 fold enrichment (6-mer frequency, TF over GST control)","1.24 fold enrichment (6-mer frequency, TF over GST control)","1.29 fold enrichment (6-mer frequency, TF over GST control)","1.25 fold enrichment (6-mer frequency, TF over GST control)","1.17 fold enrichment (6-mer frequency, TF over GST control)","1.13 fold enrichment (6-mer frequency, TF over GST control)","1.2 fold enrichment (6-mer frequency, TF over GST control)","1.25 fold enrichment (6-mer frequency, TF over GST control)"
CTGAAA,"1.09 fold enrichment (6-mer frequency, TF over GST control)","1.1 fold enrichment (6-mer frequency, TF over GST control)","1.19 fold enrichment (6-mer frequency, TF over GST control)","1.16 fold enrichment (6-mer frequency, TF over GST control)","1.12 fold enrichment (6-mer frequency, TF over GST control)","1.09 fold enrichment (6-mer frequency, TF over GST control)","1.17 fold enrichment (6-mer frequency, TF over GST control)","1.16 fold enrichment (6-mer frequency, TF over GST control)"
CTAATC,"1.31 fold enrichment (6-mer frequency, TF over GST control)","1.34 fold enrichment (6-mer frequency, TF over GST control)","1.32 fold enrichment (6-mer frequency, TF over GST control)","1.34 fold enrichment (6-mer frequency, TF over GST control)","1.41 fold enrichment (6-mer frequency, TF over GST control)","1.33 fold enrichment (6-mer frequency, TF over GST control)","1.32 fold enrichment (6-mer frequency, TF over GST control)","1.35 fold enrichment (6-mer frequency, TF over GST control)"
AACTCG,"1.44 fold enrichment (6-mer frequency, TF over GST control)","1.43 fold enrichment (6-mer frequency, TF over GST control)","1.31 fold enrichment (6-mer frequency, TF over GST control)","1.31 fold enrichment (6-mer frequency, TF over GST control)","1.33 fold enrichment (6-mer frequency, TF over GST control)","1.35 fold enrichment (6-mer frequency, TF over GST control)","1.4 fold enrichment (6-mer frequency, TF over GST control)","1.33 fold enrichment (6-mer frequency, TF over GST control)"
TTCCGA,"1.5 fold enrichment (6-mer frequency, TF over GST control)","1.48 fold enrichment (6-mer frequency, TF over GST control)","1.67 fold enrichment (6-mer frequency, TF over GST control)","1.47 fold enrichment (6-mer frequency, TF over GST control)","1.64 fold enrichment (6-mer frequency, TF over GST control)","1.78 fold enrichment (6-mer frequency, TF over GST control)","1.68 fold enrichment (6-mer frequency, TF over GST control)","1.85 fold enrichment (6-mer frequency, TF over GST control)"
TATACG,"1.39 fold enrichment (6-mer frequency, TF over GST control)","1.15 fold enrichment (6-mer frequency, TF over GST control)","1.37 fold enrichment (6-mer frequency, TF over GST control)","1.39 fold enrichment (6-mer frequency, TF over GST control)","1.39 fold enrichment (6-mer frequency, TF over GST control)","1.35 fold enrichment (6-mer frequency, TF over GST control)","1.3 fold enrichment (6-mer frequency, TF over GST control)","1.23 fold enrichment (6-mer frequency, TF over GST control)"
ATTTAA,"1.21 fold enrichment (6-mer frequency, TF over GST control)","1.19 fold enrichment (6-mer frequency, TF over GST control)","1.28 fold enrichment (6-mer frequency, TF over GST control)","1.24 fold enrichment (6-mer frequency, TF over GST control)","1.27 fold enrichment (6-mer frequency, TF over GST control)","1.1 fold enrichment (6-mer frequency, TF over GST control)","1.13 fold enrichment (6-mer frequency, TF over GST control)","1.21 fold enrichment (6-mer frequency, TF over GST control)"
AAGATG,"1.18 fold enrichment (6-mer frequency, TF over GST control)","1.12 fold enrichment (6-mer frequency, TF over GST control)","1.16 fold enrichment (6-mer frequency, TF over GST control)","1.1 fold enrichment (6-mer frequency, TF over GST control)","1.12 fold enrichment (6-mer frequency, TF over GST control)","1.14 fold enrichment (6-mer frequency, TF over GST control)","1.09 fold enrichment (6-mer frequency, TF over GST control)","1.2 fold enrichment (6-mer frequency, TF over GST control)"
CTTCGA,"1.41 fold enrichment (6-mer frequency, TF over GST control)","1.37 fold enrichment (6-mer frequency, TF over GST control)","1.36 fold enrichment (6-mer frequency, TF over GST control)","1.3 fold enrichment (6-mer frequency, TF over GST control)","1.44 fold enrichment (6-mer frequency, TF over GST control)","1.27 fold enrichment (6-mer frequency, TF over GST control)","1.16 fold enrichment (6-mer frequency, TF over GST control)","1.43 fold enrichment (6-mer frequency, TF over GST control)"
